FMDV inh = antivirals against foot and mouth disease virus | 410,000 tested, 1.2% active | Potency, µM (top dose mostly 57.9 µM), for inactives: at the highest dose activity change, negative = inhibition, actives largely listed as inhibitors | FMDV antiviral cell-based qHTS | AID 1159524; calls by dose curve; tested in HEK293T cells; note: read-out not given here; potency is the fitted concentration of half-maximal effect; nearly all actives have a fitted effect of over 45% in size
MARV entry inh = Marburg virus entry inhibition; Potency, µM (series often up to 37.8 µM), for the others: top-dose activity change, negative = inhibition, usual class: inhibitors; AID 540276; Marburg virus pseudotyped entry inhibition, cell reporter; 300,000 tested, 1.8% active; calls by dose curve; tested in HEK293 cells; note: potency is the fitted concentration of half-maximal effect
HCV inhibitor = inhibitors of hepatitis C virus infection; Huh7.5.1 HCVcc-Cre infection, luciferase reporter, 44 h; Potency, µM (series often up to 41.8 µM), for inactives: at the top dose activity change, negative = inhibition, most hits filed as inhibitors; 340,000 tested, 3.4% active; AID 651820; active = well fitted inhibition curve with a large enough effect; inconclusive = small, poorly fitted or top-dose-only effect, or another doubt; inactive = no such curve, though single readings can be large or run the other way; note: potency is the fitted concentration of half-maximal effect
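Compounds are dispensed onto cells plated 4 h earlier at 1,000 per well, with HCVcc-Cre virus (about 0.5 moi) added next. Following 44 h of culture, luminescent signal is measured for 15 sec after 15 min with substrate at room temperature.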
Lassa entry inh = inhibitors of Lassa virus binding or cell entry | Lassa virus pseudotype entry inhibition, cell reporter | Potency, µM (titrated, usually from 37.9 µM), inactives show at the highest dose activity change, negative = inhibition, actives largely listed as inhibitors | 300,000 tested, 1.2% active; calls by dose curve; tested in HEK293 cells; note: potency is the fitted concentration of half-maximal effect; nearly all actives have a fitted effect of over 50% in size
HCMV antiviral = inhibitors of human cytomegalovirus | AID 1259415 | 410,000 tested, 4.5% active | HFF cells, HCMV-luciferase reporter, 72 h; active compounds read low | activity change, negative = inhibition, % at 57.5 µM; in the data active = activity change below about -60%; inconclusive = no clear call, values can overlap the other calls; inactive = above about -39%
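Compounds were evaluated in HFFs infected with an HCMV luciferase reporter virus (MOI 1 PFU/cell). Luciferase in lysates collected 72 h post infection served as the replication measure.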
* marks the source's active call; other numbers are inactive results; ? = inconclusive; . = no result shown; ! = not confirmed by another sample; [ ] = another dose, or the depositor's remark. An excerpt weighted towards active compounds, which were near 7.9% of everything screened. % is set by controls: 0 for no effect and ±100 for the full control effect.

SMILES	FMDV inh	MARV entry inh	HCV inhibitor	Lassa entry inh	HCMV antiviral
COCCOC(=O)c1[nH]c2c(c1C)C(=O)CC(c1ccc(N(C)C)cc1)C2 (stereo not drawn)	-21%	-18%[46.1 µM]	13µM*	?	31
CCCOc1ccc2oc(=O)c3c(c2c1)CCCN3C(=O)CN1CCc2ccccc2C1	-18%	?	?	?	-36
O=C(NCCCN1CCCC1)c1ccc2c(c1)N(Cc1ccccc1F)C(=O)c1ccccc1S2(=O)=O	16%	.	?	.	0
Cc1ccccc1S(=O)(=O)N1[C@@H](c2ccccc2)C(C(=O)O)=CC[C@H]1c1ccc(Cl)cc1	3%	.	4%	.	-99*
Fc1ccc(-n2nnnc2-c2ccccc2Cl)cc1	-7%	?	21%	-26%[46.1 µM]	-67*
COC1=CC(=O)c2ccccc2C1=O	?	.	1µM*	.	.
O=C(Cc1ccc(-c2ccccc2)cc1)NCCS(=O)(=O)N1CCN(c2ccccc2)CC1	8%	.	.	-1%[46.1 µM]	64
O=Cc1nccc2ccccc12	-17%	-5%	28%	-2%[46.1 µM]	41
CCc1ccc(S(=O)(=O)c2c(C(=O)c3ccccc3)cnc3ccc(CC)cc23)cc1	12%	?	.	.	-77*
CCC(C)(C)c1ccc(OCCCC[n+]2ccc(C)cc2)c(C(C)(C)CC)c1	?	21µM*	?	?	-97*
O=C(Nc1cc(Cl)ccc1-n1cncn1)c1ccc([N+](=O)[O-])s1	-16%	-14%	7.9µM*	?	.
Fc1ccc(Nc2ncnc3onc(-c4ccc(Cl)cc4)c23)cc1Cl	?	-13%[46.1 µM]	.	-25%[46.1 µM]	?
CCNc1ccc(S(=O)(=O)NCCN(C)C)cc1[N+](=O)[O-]	-17%	.	-4%	.	23
COc1ccc(Cn2c(O)c(C=Nc3ccc(O)cc3)c3ccccc3c2=O)cc1	0%	?	?	?	?
COc1cc(C(=O)Nc2ccc3c(c2)ncn3C(C)(C)C)cc(OC)c1OC	11%	.	13µM*	.	53
O=S(=O)(Nc1ccc2c3c(cccc13)CC2)c1ccc(F)cc1	7%	?	-7%	12%	-61*
C/C(=N\N1CCN(C2c3ccccc3-c3ccccc32)CC1)c1cccnc1	?	-1%	-14%	14%	22
Cc1c(C(=O)NCCc2cccnc2)cnn1-c1ncc2c(n1)-c1ccccc1CC2	-10%	.	.	.	.
Cc1nc(C(F)(F)F)ccc1C(=O)N1CCC1(C)C(=O)NS(=O)(=O)c1ccc(C(C)(C)C)cc1 (stereo not drawn)	-16%	.	.	.	-81*
COc1ccc(-c2nc3n(n2)C(c2ccc(OC)c(OC)c2)C(C(=O)Nc2cccnc2)=C(C)N3)cc1 (stereo not drawn)	-13%	.	.	-14%[46.1 µM]	?
CCN1CCN(CCCNC(=O)c2ccc(/C=C3/Sc4ccccc4N(Cc4ccccc4F)C3=O)cc2)CC1	-19%	.	11µM*	.	?
Cc1ccc(NC(=O)CSc2nn(-c3ccccc3)c(=S)s2)cc1S(=O)(=O)N(C)C	?	7.3µM*	?	?	-78*
C=CCNc1ncnc2c1[nH]c1ccc(Cl)cc12	?	?	?	10µM*	-97*
Cc1ccc(NC(=O)/C=C/c2ccc(S(=O)(=O)N3CCOCC3)cc2)cc1S(=O)(=O)N(C)C	35µM*	?	?	?	-74*
COc1ccc(NC(=O)c2ccco2)cc1NC(=O)COc1ccc(Cl)c(C)c1	-6%	1%[46.1 µM]	.	-23%[46.1 µM]	-6
SMILES	FMDV inh	MARV entry inh	HCV inhibitor	Lassa entry inh	HCMV antiviral
N[C@@H](CCC(=O)N[C@@H](CS)C(=O)NCC(=O)O)C(=O)O	-6%	.	.	.	.
Cc1ccc(NC(=O)CSc2nc3c(cc2C#N)C(=O)CCC3)cc1S(=O)(=O)N(C)C	?	-29%	?	0%	-69*
COc1ccc(NC(=O)CN(C)S(=O)(=O)c2ccc(C)cc2)c([N+](=O)[O-])c1	-3%	8%	-6%	-3%	-15
CCOC(=O)/C(C#N)=C1/C=C(C)NC(c2ccccc2O)=N1	?	?	?	?	-103*
CCCn1c(SC(C)C(=O)O)nc2ccccc21 (stereo not drawn)	-9%	4%	-2%	11%	.
Cc1nc(Nc2nc(-c3ccccc3)cc(=O)[nH]2)nc2ccccc12	-13%	?	8.9µM*	?	52
Cc1ccc(OCCn2cc(C(=O)C3CCCCC3)c3ccccc32)cc1	-15%	-13%[46.1 µM]	.	?	-101*
COc1ccccc1-n1c2nc3ccccc3nc2c2c(=O)n(-c3cc(C)cc(C)c3)cnc21	?	?	?	5%	-69*
O=C(CN1CCN(c2ccccn2)CC1)Nc1ccccc1Br	-13%	.	3%	.	-15
O=C(Oc1ccc([N+](=O)[O-])cc1)C1CC(=O)N(c2ccc3c(c2)OCCO3)C1 (stereo not drawn)	-4%	12%	27%	-15%	-100*
Cc1ccc(N(Cc2cccs2)C(=O)COc2ccccc2[N+](=O)[O-])cc1	26%	?	.	?	-68*
O=c1[nH]n(-c2ccc(F)cc2)c2ncccc12	1%	6%	16%	5%	-7
O=C(Nc1ccccc1Cl)N1CCN(c2ccc3nnc(-c4ccc(F)cc4)n3n2)CC1	?	-17%	?	-23%	4
CC(C)(CO)Nc1nc(Nc2ccccc2)nc(Nc2ccccc2)n1	-23%	-17%	10µM*	0%	-11
COc1ccc(-c2oc3cc(O)c(OC)c(O)c3c(=O)c2OC)cc1O	20%	?	3%	?	-62*
COc1ccc(C(=O)Nc2ccc(NC(=O)c3cnccn3)cn2)cc1	.	9%	13µM*	-20%	13
O=[N+]([O-])c1cccc2nc(-c3ccccc3)c(-c3ccccc3)nc12	?	-4%	-9%	-28%	-101*
O=c1c2ccccc2nc(/C=C/c2ccc(Br)cc2)n1CCCO	0%	.	?	.	-71*
O=C(CCN1CCOCC1)NCc1ccccc1	-20%	.	13%	.	5
COCCN(Cc1ccco1)C(=O)c1cc2c(Cl)nc3ccc(C)cc3c2s1	-10%	-5%[46.1 µM]	.	15%[46.1 µM]	-10
COCCCn1c(-c2ccc(S(=O)(=O)N3CCOCC3)cc2)csc1=Nc1ccccc1	11µM*	27%	?	-3%[46.1 µM]	-88*!
COc1ccccc1C1CN(CC(=O)N2CCC(N3CCOCC3)CC2)Cc2ccccc2O1 (stereo not drawn)	5%	.	.	.	.
COC(=O)CNC(=O)c1ccc(C)s1	7%	5%	-21%	-17%	-102*
COc1cccc(N2CCN(C(=O)C3CCN(S(=O)(=O)c4c(C)noc4C)CC3)CC2)c1	-18%	-5%[46.1 µM]	.	-14%[46.1 µM]	4
Cc1ccc(N/C=C(\C#N)c2ccc(OCCCF)cc2)cc1	18%	18%	?	3%	30
COc1ccc(C2=NCC(C)n3c2c2ccc(OC)cc2[n+]3[O-])cc1 (stereo not drawn)	.	.	.	.	33

High-throughput results deposited in PubChem BioAssay by National Center for Advancing Translational Sciences (NCATS).
